Measured values as given in article PMC5540273 (PLoS ONE, 2017).

What was measured:
Conditions in all cases: concentration: 1 μM, replicates: in singlicate; n = 1
MYLK4 = system: MYLK4
MYLK = system: MYLK
MYO3A = system: MYO3A
MYO3B = system: MYO3B
NDR1 = system: T1, NDR1
T1 construct: gene STK38

NDR2 = system: NDR2
NEK10 = system: NEK10
NEK11 = system: NEK11
NEK1 = system: NEK1
NEK2 = system: NEK2
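Further: KINOMEscan kinase panel screen.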

Row | Structure (SMILES) | %Inh (MYLK4) [%] | %Inh (MYLK) [%] | %Inh (MYO3A) [%] | %Inh (MYO3B) [%] | %Inh (NDR1) [%] | %Inh (NDR2) [%] | %Inh (NEK10) [%] | %Inh (NEK11) [%] | %Inh (NEK1) [%] | %Inh (NEK2) [%]
1 | Cn1ccc2ncnc(Oc3ccc(NC(=O)Nc4cccnc4)c(Cl)c3)c21 | 0 | 0 | 0 | 1 | 0 | 14 | 0 | 0 | 0 | 0
2 | FC(F)(F)c1ccc(-c2nn3ncccc3c2-c2ccnc(Nc3cccc(C(F)(F)F)c3)n2)cc1 [GW828205] | 1 | 40 | 0 | 0 | 19 | 0 | 0 | 0 | 0 | 0
3 | O=C(NCCCN1CCCC1=O)c1cnc(NCc2cc(Cl)ccc2Cl)nc1NC1CCNCC1 | 3 | 11 | 0 | 0 | 0 | 0 | 0 | 0 | 0 | 7
4 | Cn1cc(-c2ccc3c(c2)CCN3C(=O)Cc2cccc(C(F)(F)F)c2)c2c(N)ncnc21 [GSK2606414] | 0 | 1 | 0 | 7 | 0 | 0 | 18 | 14 | 0 | 15
5 | Cl.Fc1ccccc1COc1ccc(Nc2ncnc3ccc(-c4nnc(C(F)(F)F)o4)cc23)cc1Cl [GW424170] | 0 | 0 | 0 | 0 | 0 | 16 | 0 | 0 | 0 | 0
6 | CSc1ccc(NC2=C(c3ccccc3Cl)C(=O)NC2=O)cc1 [SB-342411] | 10 | 4 | 0 | 0 | 31 | 0 | 29 | 0 | 75 | 8
7 | Nc1nc(-c2ccccn2)c(-c2ccnc3ccccc23)s1 [GW548057] | 16 | 10 | 51 | 0 | 31 | 52 | 11 | 36 | 2 | 0
8 | Cn1ccc2ncnc(Nc3ccc(Oc4cccc(Cl)c4)c(Cl)c3)c21 | 3 | 0 | 0 | 3 | 22 | 11 | 2 | 0 | 0 | 0
9 | Nc1nc(-c2ccc3c(N)n[nH]c3c2)cc(N2CCCCC2)n1 [GSK2228768] | 0 | 1 | 0 | 0 | 0 | 0 | 0 | 0 | 0 | 3
10 | O=C(Nc1ccccc1)Nc1ccc(Oc2ccc3nccn3n2)cc1 | 0 | 11 | 0 | 0 | 16 | 0 | 0 | 0 | 0 | 0
11 | COc1ccc(NC(=O)c2ccc(-c3cc(-c4nnc(C)o4)ccc3C)cc2)cc1 [GW595885] | 0 | 14 | 16 | 16 | 12 | 0 | 16 | 0 | 0 | 0
12 | CCc1nc(-c2cccc(C)c2)c(-c2ccnc(NC(=O)c3ccccc3)c2)s1 | 0 | 18 | 65 | 0 | 0 | 22 | 6 | 0 | 0 | 0
13 | CC(C)N1CCC(n2cnc(-c3ccc(F)cc3)c2-c2ccnc(N)n2)CC1 [SB-223132] | 9 | 19 | 0 | 0 | 7 | 0 | 9 | 0 | 11 | 0
14 | Cl.Cl.c1ccc(-c2cc3ccncc3cc2OC2CCNCC2)cc1 [GSK1122999] | 21 | 25 | 10 | 0 | 0 | 0 | 24 | 0 | 0 | 17
15 | c1ccc(-c2ccc3c(-c4ccnc(Nc5ccc6c(c5)OCCO6)n4)cnn3n2)cc1 [GW818941] | 0 | 11 | 15 | 0 | 11 | 0 | 19 | 0 | 0 | 0
16 | CNc1nccc(-c2c(-c3ccc(F)cc3)ncn2CCCN2CCOCC2)n1 [SB-222516] | 0 | 0 | 0 | 0 | 0 | 28 | 0 | 0 | 0 | 0
17 | N#Cc1ccc(Oc2ccc(Nc3ncnc4cc[nH]c34)cc2Cl)cc1 | 13 | 30 | 18 | 38 | 33 | 0 | 3 | 0 | 0 | 10

Row | Structure (SMILES) | %Inh (MYLK4) [%] | %Inh (MYLK) [%] | %Inh (MYO3A) [%] | %Inh (MYO3B) [%] | %Inh (NDR1) [%] | %Inh (NDR2) [%] | %Inh (NEK10) [%] | %Inh (NEK11) [%] | %Inh (NEK1) [%] | %Inh (NEK2) [%]
18 | Clc1cccc(-c2nc(Nc3ccncc3)c3ccccc3n2)c1 [GW873004] | 0 | 0 | 15 | 17 | 15 | 0 | 0 | 0 | 0 | 0
19 | COC(=O)c1cccc(NC(=O)NCCNc2ccnc(Nc3ccc(F)cc3)n2)c1 [GSK1379883] | 6 | 11 | 31 | 0 | 0 | 27 | 8 | 10 | 0 | 0
20 | Cc1ccc(C)c(NC(=O)NCCNc2ccnc(Nc3ccc(F)cc3)n2)c1 [GSK1379878] | 0 | 8 | 0 | 0 | 0 | 16 | 11 | 17 | 0 | 0
21 | Clc1cc(Nc2ncnc3cc[nH]c23)ccc1OCc1ccccn1 | 9 | 17 | 24 | 20 | 14 | 0 | 0 | 0 | 5 | 0
22 | CN1CCC(n2cnc(-c3ccc(F)cc3)c2-c2ccnc(NC3CCNCC3)n2)CC1 [SB-229482] | 11 | 5 | 14 | 0 | 0 | 0 | 13 | 0 | 0 | 0
23 | CCC(CC)(CC)n1cnc2c(N)ncnc21 [SKF-97620] | 0 | 0 | 0 | 35 | 42 | 16 | 65 | 0 | 0 | 0
24 | COc1ccc(Nc2nccc(N3CCC(NC(=O)Nc4ccc5c(c4)OCO5)C3)n2)cc1 (stereo not shown) [GSK1379745] | 0 | 25 | 0 | 3 | 0 | 0 | 0 | 0 | 0 | 0
25 | O=C(Nc1n[nH]c2nc(-c3ccco3)c(Br)cc12)c1ccc(CN2CCCC2)cc1.O=C(O)[C@H](O)[C@@H](O)C(=O)O [SB-742352] | 5 | 83 | 0 | 8 | 0 | 0 | 0 | 0 | 0 | 6
26 | O=C(Nc1ccccc1F)NC1CCN(c2ccnc(Nc3ccc(F)cc3)n2)C1 (stereo not shown) [GSK1379722] | 0 | 0 | 2 | 0 | 12 | 0 | 22 | 2 | 0 | 0
27 | Nc1n[nH]c2nnc(-c3ccccc3)cc12 [SB-517389] | 24 | 19 | 0 | 0 | 14 | 0 | 17 | 0 | 0 | 5
28 | COc1cc2c(Nc3cccc(NC(=O)c4ccccc4)c3)ncnc2cc1OCCCN1CCOCC1 [GSK223810] | 2 | 2 | 0 | 0 | 0 | 0 | 0 | 0 | 1 | 2
29 | Clc1ccc(-c2cc(-c3c[nH]nc3-c3ccccn3)ccn2)cc1 [GW681251] | 0 | 0 | 0 | 0 | 0 | 0 | 12 | 0 | 0 | 0
30 | Cl.O=S(=O)(c1cccc(F)c1)c1ccc(Nc2ncnc3cc(Br)sc23)cc1Cl [GSK306886] | 9 | 3 | 22 | 0 | 8 | 1 | 0 | 1 | 32 | 5
31 | CC(=O)Nc1n[nH]c2ncc(-c3ccccc3)cc12 [SB-548492] | 28 | 23 | 25 | 0 | 8 | 17 | 0 | 18 | 0 | 9
32 | CCc1nc(-c2cccc(N(C)S(=O)(=O)c3ccccc3)c2)c(-c2ccnc(Nc3ccc(N4CCN(C(C)=O)CC4)nc3)n2)s1 [GSK1645895] | 7 | 15 | 23 | 0 | 15 | 0 | 0 | 0 | 14 | 9
33 | Nc1nc(-c2ccc3c(N)n[nH]c3c2)cc(N2CCC[C@@H](C(=O)Nc3ccccc3)C2)n1.O=C(O)C(F)(F)F.O=C(O)C(F)(F)F [GSK2288359] | 9 | 27 | 19 | 0 | 1 | 5 | 0 | 0 | 0 | 0
34 | COc1ccc(NC(=O)Nc2ccc(C)c(-c3ccc(C(=O)Nc4ccncc4)cc3)c2)cc1 [GSK1398475] | 0 | 0 | 1 | 0 | 17 | 0 | 0 | 0 | 0 | 0
